In the supplement of paper PMC11001985:
Unmarked numbers belong to inactive results.

Compound: C#CCNC(=O)CCSSCCC(=O)NCCc1ccc(C=O)c(C=O)c1
Test: lysine labeling ratio R10:1 (500 µM / 50 µM probe), SILAC-ABPP in living cells; higher = lower intrinsic lysine reactivity toward the probe, active = 2 or less
Settings: HeLa; probe concentrations 500 vs 50 µM
Method in brief: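 Measurements came from LC-MS/MS on a TIMS-TOF Pro of mixed SILAC light and heavy HeLa lysates after click to biotin-azide, trypsin digestion, neutravidin capture, DTT release and alkylation. Before lysis, the living cells sat in PBS at room temperature with 50 µM or 500 µM of an alkyne-tagged, disulfide-linked lysine probe, and labels were swapped forward and reverse. R per lysine is the median across both swap directions of the filtered median high-probe/low-probe MS1 peptide ratio. The cap is 20.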

Chain of UniProt Q5T9A4 (Q5T9A4 whole entry): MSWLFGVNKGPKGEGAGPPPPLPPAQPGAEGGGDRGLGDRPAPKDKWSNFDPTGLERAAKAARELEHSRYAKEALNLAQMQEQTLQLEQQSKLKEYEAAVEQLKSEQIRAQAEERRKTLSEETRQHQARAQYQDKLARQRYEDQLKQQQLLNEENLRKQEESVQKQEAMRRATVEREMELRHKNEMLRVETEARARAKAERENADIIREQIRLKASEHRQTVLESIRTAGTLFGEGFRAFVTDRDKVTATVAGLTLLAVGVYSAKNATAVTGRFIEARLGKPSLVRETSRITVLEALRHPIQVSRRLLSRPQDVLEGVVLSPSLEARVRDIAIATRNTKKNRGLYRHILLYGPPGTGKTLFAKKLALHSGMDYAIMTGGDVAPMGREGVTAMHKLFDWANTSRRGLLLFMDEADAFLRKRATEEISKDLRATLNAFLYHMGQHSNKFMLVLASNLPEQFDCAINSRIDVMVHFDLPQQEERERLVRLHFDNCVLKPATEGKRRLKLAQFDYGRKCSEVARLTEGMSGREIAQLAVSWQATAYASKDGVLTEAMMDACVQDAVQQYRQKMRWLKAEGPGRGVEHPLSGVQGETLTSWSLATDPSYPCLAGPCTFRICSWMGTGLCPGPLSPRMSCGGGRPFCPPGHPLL
Chain of UniProt P12956 (P12956 whole entry): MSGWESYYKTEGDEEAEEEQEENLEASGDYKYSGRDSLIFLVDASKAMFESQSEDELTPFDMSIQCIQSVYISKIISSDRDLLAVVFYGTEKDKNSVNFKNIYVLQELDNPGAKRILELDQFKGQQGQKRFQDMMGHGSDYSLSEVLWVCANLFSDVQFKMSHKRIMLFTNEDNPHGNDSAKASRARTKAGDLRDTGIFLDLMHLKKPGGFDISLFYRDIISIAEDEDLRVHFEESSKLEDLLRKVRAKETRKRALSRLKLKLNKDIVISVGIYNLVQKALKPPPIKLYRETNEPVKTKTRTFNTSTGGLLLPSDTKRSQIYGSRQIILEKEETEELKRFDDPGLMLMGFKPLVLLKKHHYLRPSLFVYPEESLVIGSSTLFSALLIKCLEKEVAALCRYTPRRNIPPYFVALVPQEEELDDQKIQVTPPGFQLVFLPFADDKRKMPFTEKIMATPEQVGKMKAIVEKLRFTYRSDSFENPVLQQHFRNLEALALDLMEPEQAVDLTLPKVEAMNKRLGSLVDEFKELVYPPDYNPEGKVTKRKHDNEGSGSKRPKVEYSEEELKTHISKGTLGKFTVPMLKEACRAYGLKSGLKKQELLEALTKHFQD
Chain of UniProt Q13813 (Q13813 whole entry): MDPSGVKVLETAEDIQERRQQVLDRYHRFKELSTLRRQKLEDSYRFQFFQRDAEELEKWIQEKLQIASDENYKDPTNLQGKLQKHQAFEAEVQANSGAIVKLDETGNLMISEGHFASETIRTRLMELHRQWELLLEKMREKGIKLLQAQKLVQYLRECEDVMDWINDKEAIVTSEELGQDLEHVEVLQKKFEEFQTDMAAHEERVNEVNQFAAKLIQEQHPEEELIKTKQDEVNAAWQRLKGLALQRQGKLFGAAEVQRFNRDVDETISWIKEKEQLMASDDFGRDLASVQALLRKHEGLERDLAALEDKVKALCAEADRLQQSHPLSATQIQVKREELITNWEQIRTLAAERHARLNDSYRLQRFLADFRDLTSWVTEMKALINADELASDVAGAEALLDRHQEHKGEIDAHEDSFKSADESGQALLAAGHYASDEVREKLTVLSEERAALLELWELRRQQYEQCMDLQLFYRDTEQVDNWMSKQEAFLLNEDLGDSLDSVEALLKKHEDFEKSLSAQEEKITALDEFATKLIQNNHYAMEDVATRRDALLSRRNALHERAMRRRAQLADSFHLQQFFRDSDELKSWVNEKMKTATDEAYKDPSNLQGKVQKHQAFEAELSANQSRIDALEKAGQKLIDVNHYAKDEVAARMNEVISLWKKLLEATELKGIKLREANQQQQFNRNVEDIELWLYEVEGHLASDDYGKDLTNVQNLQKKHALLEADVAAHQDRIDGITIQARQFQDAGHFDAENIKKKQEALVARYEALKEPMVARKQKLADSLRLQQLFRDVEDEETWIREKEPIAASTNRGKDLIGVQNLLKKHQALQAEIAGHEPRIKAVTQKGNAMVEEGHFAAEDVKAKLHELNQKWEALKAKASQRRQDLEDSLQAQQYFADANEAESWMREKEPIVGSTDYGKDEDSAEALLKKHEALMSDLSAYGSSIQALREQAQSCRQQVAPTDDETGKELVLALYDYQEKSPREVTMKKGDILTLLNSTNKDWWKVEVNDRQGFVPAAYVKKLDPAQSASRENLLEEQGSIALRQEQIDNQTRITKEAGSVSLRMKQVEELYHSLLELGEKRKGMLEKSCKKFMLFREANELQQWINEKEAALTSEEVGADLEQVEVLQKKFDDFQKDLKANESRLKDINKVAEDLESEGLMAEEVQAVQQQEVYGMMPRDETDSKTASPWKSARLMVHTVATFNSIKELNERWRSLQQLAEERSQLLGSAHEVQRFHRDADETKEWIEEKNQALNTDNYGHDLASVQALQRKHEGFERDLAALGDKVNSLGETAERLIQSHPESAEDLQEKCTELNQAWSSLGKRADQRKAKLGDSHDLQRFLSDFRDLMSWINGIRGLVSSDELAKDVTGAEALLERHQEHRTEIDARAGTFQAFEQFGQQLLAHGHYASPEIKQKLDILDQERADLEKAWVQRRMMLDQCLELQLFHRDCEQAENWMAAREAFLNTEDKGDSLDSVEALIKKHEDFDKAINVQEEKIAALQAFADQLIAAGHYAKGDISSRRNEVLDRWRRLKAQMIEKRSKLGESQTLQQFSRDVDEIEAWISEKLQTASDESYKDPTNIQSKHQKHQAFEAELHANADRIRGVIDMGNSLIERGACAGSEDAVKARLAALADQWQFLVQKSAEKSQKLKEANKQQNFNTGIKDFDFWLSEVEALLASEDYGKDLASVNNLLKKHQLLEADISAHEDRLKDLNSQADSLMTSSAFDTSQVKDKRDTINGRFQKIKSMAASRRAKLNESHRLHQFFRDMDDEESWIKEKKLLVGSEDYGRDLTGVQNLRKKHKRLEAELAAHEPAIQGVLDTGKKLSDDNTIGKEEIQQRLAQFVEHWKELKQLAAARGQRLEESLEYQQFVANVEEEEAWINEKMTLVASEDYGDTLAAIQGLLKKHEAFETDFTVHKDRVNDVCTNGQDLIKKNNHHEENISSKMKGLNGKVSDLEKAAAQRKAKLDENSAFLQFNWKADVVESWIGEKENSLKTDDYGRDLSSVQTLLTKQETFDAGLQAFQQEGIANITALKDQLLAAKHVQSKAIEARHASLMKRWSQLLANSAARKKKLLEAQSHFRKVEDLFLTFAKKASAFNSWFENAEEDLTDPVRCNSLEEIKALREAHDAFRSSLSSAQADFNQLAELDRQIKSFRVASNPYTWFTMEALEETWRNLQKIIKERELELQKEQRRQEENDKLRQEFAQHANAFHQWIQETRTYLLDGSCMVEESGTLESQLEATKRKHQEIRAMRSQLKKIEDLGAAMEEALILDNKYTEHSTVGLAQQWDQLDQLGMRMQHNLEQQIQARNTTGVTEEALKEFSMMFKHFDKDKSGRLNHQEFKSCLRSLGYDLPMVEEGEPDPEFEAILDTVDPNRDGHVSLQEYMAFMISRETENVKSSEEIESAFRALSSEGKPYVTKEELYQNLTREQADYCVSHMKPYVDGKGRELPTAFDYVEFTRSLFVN
Chain of UniProt P23229 (P23229 whole entry): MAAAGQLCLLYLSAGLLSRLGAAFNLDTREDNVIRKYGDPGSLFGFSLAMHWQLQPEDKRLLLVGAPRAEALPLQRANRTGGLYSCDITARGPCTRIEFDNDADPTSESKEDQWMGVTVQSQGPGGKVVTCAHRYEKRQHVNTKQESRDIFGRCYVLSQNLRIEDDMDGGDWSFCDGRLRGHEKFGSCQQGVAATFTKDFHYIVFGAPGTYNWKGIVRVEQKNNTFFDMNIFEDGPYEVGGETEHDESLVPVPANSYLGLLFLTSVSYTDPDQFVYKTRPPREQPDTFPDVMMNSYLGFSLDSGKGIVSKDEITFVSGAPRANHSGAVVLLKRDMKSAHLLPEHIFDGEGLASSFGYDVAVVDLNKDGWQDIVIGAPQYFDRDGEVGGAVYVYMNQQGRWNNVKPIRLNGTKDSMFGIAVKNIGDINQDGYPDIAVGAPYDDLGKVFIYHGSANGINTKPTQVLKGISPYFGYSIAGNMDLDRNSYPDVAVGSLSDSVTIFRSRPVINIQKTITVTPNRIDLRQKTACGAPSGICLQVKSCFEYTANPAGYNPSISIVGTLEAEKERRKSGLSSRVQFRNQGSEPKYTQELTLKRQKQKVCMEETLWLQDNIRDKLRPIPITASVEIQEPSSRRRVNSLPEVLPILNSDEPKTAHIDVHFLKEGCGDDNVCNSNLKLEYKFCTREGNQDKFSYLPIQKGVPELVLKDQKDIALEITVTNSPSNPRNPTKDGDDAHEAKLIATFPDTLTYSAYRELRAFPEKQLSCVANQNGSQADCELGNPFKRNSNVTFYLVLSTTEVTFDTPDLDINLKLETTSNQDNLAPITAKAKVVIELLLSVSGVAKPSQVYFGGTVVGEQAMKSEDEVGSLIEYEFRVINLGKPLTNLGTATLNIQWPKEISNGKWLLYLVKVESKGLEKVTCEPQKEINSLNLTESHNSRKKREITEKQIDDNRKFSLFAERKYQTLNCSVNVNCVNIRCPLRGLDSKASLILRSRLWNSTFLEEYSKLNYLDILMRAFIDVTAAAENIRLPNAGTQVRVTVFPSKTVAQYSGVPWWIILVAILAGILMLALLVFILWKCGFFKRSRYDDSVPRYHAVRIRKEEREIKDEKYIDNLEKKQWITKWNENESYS
Chain of UniProt Q8TCZ2 (Q8TCZ2 whole entry): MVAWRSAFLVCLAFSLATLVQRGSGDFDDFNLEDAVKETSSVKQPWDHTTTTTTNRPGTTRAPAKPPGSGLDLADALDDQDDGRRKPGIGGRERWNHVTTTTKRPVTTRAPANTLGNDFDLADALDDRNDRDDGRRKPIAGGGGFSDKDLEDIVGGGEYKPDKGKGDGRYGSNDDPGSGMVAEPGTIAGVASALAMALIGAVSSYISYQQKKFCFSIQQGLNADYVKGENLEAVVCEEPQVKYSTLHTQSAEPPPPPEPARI

| Target | lysine labeling ratio R10:1 |
| --- | --- |
| FSCN1 (lysine site: K399) (UniProt Q16658) | 3.81 |
| RPL10A (lysine site: K212) (UniProt P62906) | 1.53 (active) |
| ECE1 (lysine site: K747) (UniProt P42892) | 4.05 |
| IQGAP1 (lysine site: K274) (UniProt P46940) | 3.87 |
| UniProt Q15149 (lysine site: K4140) | 3.87 |
| FAT4 (lysine site: K4224) (UniProt Q6V0I7) | 5.49 |
| HSPA9 (lysine site: K345) (UniProt P38646) | 1.17 (active) |
| EPCAM (lysine site: K160) (UniProt P16422) | 2.33 |
| UniProt Q15149 (lysine site: K2411) | 4.67 |
| LMO7 (lysine site: K1248) (UniProt Q8WWI1) | 0.993 (active) |
| ENG (lysine site: K513) (UniProt P17813) | 4.09 |
| ALDOA (lysine site: K42) (UniProt P04075) | 3 |
| UniProt Q15149 (lysine site: K1401) | 3.7 |
| HNRNPA1 (lysine site: K8) (UniProt P09651) | 4.27 |
| PTPRM (lysine site: K234) (UniProt P28827) | 1.53 (active) |
| UniProt Q15149 (lysine site: K1055) | 1.98 (active) |
| ITGAV (lysine site: K499) (UniProt P06756) | 3.64 |
| ERLIN2 (lysine site: K205) (UniProt O94905) | 3.71 |
| SLC3A2 (lysine site: K245) (UniProt P08195) | 5.72 |
| GPC1 (lysine site: K42) (UniProt P35052) | 2.38 |
| ERP29 (lysine site: K137) (UniProt P30040) | 6.12 |
| ITGA6 (lysine site: K594) (UniProt P23229) | 6.44 |
| ARPC2 (lysine site: K275) (UniProt O15144) | 2.12 |
| RPL5 (lysine site: K48) (UniProt P46777) | 1.91 (active) |
| LTF (lysine site: K320) (UniProt P02788) | 1.48 (active) |
| RBMX (lysine site: K217) (UniProt P38159) | 8.01 |

| Target | lysine labeling ratio R10:1 |
| --- | --- |
| PA2G4 (lysine site: K376) (UniProt Q9UQ80) | 1.5 (active) |
| NENF (lysine site: K136) (UniProt Q9UMX5) | 0.955 (active) |
| TMED9 (lysine site: K95) (UniProt Q9BVK6) | 4.55 |
| ATAD3B (lysine site: K183) (UniProt Q5T9A4) | 1.8 (active) |
| LAMP1 (lysine site: K337) (UniProt P11279) | 6.57 |
| PTPRF (lysine site: K994) (UniProt P10586) | 4.54 |
| HSPE1 (lysine site: K86) (UniProt P61604) | 1.85 (active) |
| UniProt P23352 (lysine site: K279) | 3.78 |
| SPTBN1 (lysine site: K1063) (UniProt Q01082) | 7.24 |
| HSPA8 (lysine site: K71) (UniProt P11142) | 2.62 |
| PSMB4 (lysine site: K201) (UniProt P28070) | 3.87 |
| SCAMP3 (lysine site: K102) (UniProt O14828) | 1.06 (active) |
| PLPP3 (lysine site: K187) (UniProt O14495) | 2.06 |
| UGDH (lysine site: K107) (UniProt O60701) | 1.1 (active) |
| METTL7A (lysine site: K210) (UniProt Q9H8H3) | 1.36 (active) |
| NPR3 (lysine site: K127) (UniProt P17342) | 4.43 |
| SERPINH1 (lysine site: K160) (UniProt P50454) | 2.81 |
| UniProt P52803 (lysine site: K180) | 6.21 |
| UniProt O60245 (lysine site: K713) | 2.99 |
| HNRNPC (lysine site: K94) (UniProt P07910) | 3.25 |
| RPL5 (lysine site: K242) (UniProt P46777) | 5.69 |
| VAMP8 (lysine site: K64) (UniProt Q9BV40) | 2.52 |
| UniProt Q15149 (lysine site: K4348) | 1.12 (active) |
| HNRNPM (lysine site: K69) (UniProt P52272) | 3.38 |
| SPTAN1 (lysine site: K1334) (UniProt Q13813) | 3.63 |
| UniProt P05787 (lysine site: K130) | 9.55 |

| Target | lysine labeling ratio R10:1 |
| --- | --- |
| ATAD3B (lysine site: K505) (UniProt Q5T9A4) | 0.98 (active) |
| PLXNA1 (lysine site: K868) (UniProt Q9UIW2) | 1.37 (active) |
| XRCC6 (lysine site: K299) (UniProt P12956) | 1.09 (active) |
| A2M (lysine site: K116) (UniProt P01023) | 0.757 (active) |
| UniProt P08727 (lysine site: K265) | 3.48 |
| XRCC6 (lysine site: K582) (UniProt P12956) | 1.52 (active) |
| CD99L2 (lysine site: K86) (UniProt Q8TCZ2) | 3.94 |
| PAICS (lysine site: K304) (UniProt P22234) | 4.39 |
| OSBPL5 (lysine site: K446) (UniProt Q9H0X9) | 1.7 (active) |
| DDX3X (lysine site: K264) (UniProt O00571) | 1.78 (active) |
| HEG1 (lysine site: K1075) (UniProt Q9ULI3) | 3.38 |
| PICALM (lysine site: K324) (UniProt Q13492) | 1.36 (active) |
| IGF1R (lysine site: K221) (UniProt P08069) | 1.51 (active) |
| TKT (lysine site: K543) (UniProt P29401) | 9.07 |
| KRT18 (lysine site: K426) (UniProt P05783) | 9.55 |
| ATAD3B (lysine site: K46) (UniProt Q5T9A4) | 3.54 |
| SPTAN1 (lysine site: K2404) (UniProt Q13813) | 1.94 (active) |
| LRP6 (lysine site: K1053) (UniProt O75581) | 2.76 |
| UniProt P54851 (lysine site: K126) | 3.69 |
| CSPG4 (lysine site: K465) (UniProt Q6UVK1) | 1.56 (active) |
| NUCB2 (lysine site: K84) (UniProt P80303) | 1.63 (active) |
| LAMB1 (lysine site: K1708) (UniProt P07942) | 3.33 |
| NSUN2 (lysine site: K28) (UniProt Q08J23) | 2.49 |
| PSMA2 (lysine site: K53) (UniProt P25787) | 2.94 |
| ITGA6 (lysine site: K511) (UniProt P23229) | 14.7 |
| THRAP3 (lysine site: K486) (UniProt Q9Y2W1) | 1.7 (active) |

| Target | lysine labeling ratio R10:1 |
| --- | --- |
| PEBP1 (lysine site: K187) (UniProt P30086) | 2.64 |
| CKAP4 (lysine site: K223) (UniProt Q07065) | 2.5 |
| CAPZB (lysine site: K237) (UniProt P47756) | 1.4 (active) |
| UniProt P62829 (lysine site: K13) | 5.2 |
| UniProt Q15800 (lysine site: K284) | 1.82 (active) |
| UniProt Q15149 (lysine site: K2318) | 4.26 |
| RPS3A (lysine site: K56) (UniProt P61247) | 1.81 (active) |
| ITGB1 (lysine site: K107) (UniProt P05556) | 1.41 (active) |
| UniProt P60709 (lysine site: K18) | 4.98 |
| PDCD6IP (lysine site: K303) (UniProt Q8WUM4) | 2.47 |
| UniProt Q14574 (lysine site: K381) | 1.61 (active) |
| UniProt P26639 (lysine site: K243) | 3.1 |
| TPI1 (lysine site: K188) (UniProt P60174) | 4.28 |
| GPRC5A (lysine site: K14) (UniProt Q8NFJ5) | 6.52 |
| AGRN (lysine site: K1368) (UniProt O00468) | 1.88 (active) |
| ATP1B1 (lysine site: K216) (UniProt P05026) | 4.23 |
| WNT5A (lysine site: K348) (UniProt P41221) | 1.98 (active) |
| UniProt Q15149 (lysine site: K2255) | 4.45 |
| ITGB5 (lysine site: K72) (UniProt P18084) | 2.3 |
| HSPA9 (lysine site: K394) (UniProt P38646) | 3.32 |
| RPL34 (lysine site: K19) (UniProt P49207) | 2.71 |
| UniProt Q9UHN6 (lysine site: K1262) | 2.6 |
| L1CAM (lysine site: K62) (UniProt P32004) | 2.25 |
